Hits are enriched below; roughly 12% of the tested compounds scored in any of these assays.
RORgamma inh: inhibitors of mouse ROR gamma transcriptional activity. Potency, µM (highest dose often 53.6 µM), without a hit: at the top dose activity change, negative = inhibition, hits mostly inhibitors. AID 2551. 5.4% of 310,000 active. Drosophila S2 Gal4-RORgamma UAS-luciferase reporter, 20 h. P51450; also: nearly all actives have a fitted effect of over 60% in size
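Luciferase reporter read in Schneider cells carrying Gal4-RORγ (mouse) and UAS-Photinus luciferase; cells given compound 1 h before 700 uM copper sulfate induction, then incubated 20 h at ambient temperature.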
PLK1 PBD inh: inhibitors of human PLK1 polo-box domain binding; P53350; Plk1 PBD binding of FITC phosphopeptide, fluorescence polarization; Potency, µM, for inactives: max response, negative = inhibition, hits mostly inhibitors; 2.8% of 360,000 active; also: series mostly up to about 57 µM; nearly all actives have a fitted effect of over 65% in size
VP16 counter: Gal4-VP16 reporter inhibition counter-screen; Drosophila S2 Gal4-VP16 UAS-luciferase, luminescence, 20 h; Potency, µM (top dose mostly 53.6 µM), without a hit: top-dose activity, negative = inhibition, usual class: inhibitors; 3.5% of 310,000 active; AID 2546;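 also: Gal4-VP16 expression switched on by copper sulfate through the metallothionein promoter; nearly all actives have a fitted effect of over 50% in size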
Sfp PPTase inh: inhibitors of Bacillus subtilis Sfp phosphopantetheinyl transferase. Biochemical Sfp PPTase activity, qHTS. 3.5% of 310,000 active. Potency, µM, inactives show largest response in the series, negative = inhibition, usual class: inhibitors. Q9F4F7. AID 1490;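 also: the enzyme is Sfp with the accession as filed and its product quenches rhodamine fluorescence; 0% = enzyme reaction without inhibitor and -100% = no enzyme wells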
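Reaction rates are the 30-min fluorescence difference (ex 525, em 598 nm) in wells containing 15 nM Sfp, 5 uM rhodamine-CoA and 12.5 uM BHQ-2-YbbR at pH 7.6 with 10 mM MgCl2.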
ALDH1A1 inh: inhibitors of human aldehyde dehydrogenase 1A1; 7.3% of 220,000 active; P00352; Potency, µM (top dose mostly 75.3 µM), for the others: at the highest dose activity, negative = inhibition, usual class: inhibitors; Purified ALDH1A1, NADH fluorescence, propionaldehyde substrate; active = well fitted inhibition curve with a large enough effect, not every such curve was filed as active; inconclusive = small, poorly fitted or top-dose-only effect, or another doubt; inactive = no such curve, though single readings can be large or run the other way;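 also: plate controls were no enzyme wells and a reference inhibitor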
Target sequence (P00352 whole entry, looked up): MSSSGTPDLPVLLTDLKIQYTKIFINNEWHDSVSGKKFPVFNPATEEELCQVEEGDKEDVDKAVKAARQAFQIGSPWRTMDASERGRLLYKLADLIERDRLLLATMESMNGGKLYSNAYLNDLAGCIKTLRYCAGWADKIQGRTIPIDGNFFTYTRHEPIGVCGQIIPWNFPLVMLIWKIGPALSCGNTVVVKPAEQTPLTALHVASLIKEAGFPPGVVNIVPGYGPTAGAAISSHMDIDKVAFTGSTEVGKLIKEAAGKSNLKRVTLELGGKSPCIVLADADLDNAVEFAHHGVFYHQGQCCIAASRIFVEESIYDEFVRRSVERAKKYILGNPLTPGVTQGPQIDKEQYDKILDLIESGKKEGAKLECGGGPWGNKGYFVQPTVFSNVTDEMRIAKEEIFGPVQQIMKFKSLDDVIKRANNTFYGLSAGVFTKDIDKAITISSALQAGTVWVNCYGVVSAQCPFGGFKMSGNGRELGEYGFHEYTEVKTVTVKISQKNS
Active calls of the source: *; ? = inconclusive; . = no result given; [ ] = remark or other dose. Unless noted, calls follow the shape of the dose curve; as a rule, active = well fitted curve in the direction sought with a large enough effect; inconclusive = small, poorly fitted or top-dose-only effect, or another doubt; inactive = no such curve, though single readings can be large; an effect the other way counts as inactive or inconclusive. Unless noted, % is scaled to controls: 0 for no effect and ±100 for the full control effect; potency is read from the fitted curve at half-maximal effect.

SMILES | RORgamma inh | PLK1 PBD inh | VP16 counter | Sfp PPTase inh | ALDH1A1 inh
CCOC(=O)c1c(C)[nH]c(C(C)=O)c1C | -4.3% | -7.0% | 0.8% | 11.2% | 8.91µM*
COc1ccc(-n2c(=O)c(CCc3ccccc3)nc3cncnc32)cc1 | -12.0% | . | 7.7% | 9.6% | ?
COc1ccc(/C=C2\CCc3ccccc3C2=O)cc1Cn1nc(C)cc1C | ? | 0.5% | ? | 20µM* | ?
c1ccc(-c2cn(-c3ccccc3)c3ncnc(NCCCN4CCOCC4)c23)cc1 | -16.7% | -11.6% | -2.0% | -9.0% | -3.1%
CN(C)C(=O)c1ccc(-c2cncnc2NCCc2cnc[nH]2)cc1 | 10.1% | . | -4.5% | 3.9% | -1.4%
Cc1ccc(NC(=O)c2sc(N)nc2C)cc1 | 7.7% | -3.6% | -10.1% | 0.5% | .
CCOc1ccccc1CN1CCNC(=O)C1CC(=O)NCCC1=CCCCC1 (stereo not drawn) | 38.5% | -9.0% | -14.0% | 4.6% | .
COCCCNC(=O)/C(C#N)=C/c1cccc(NC(=O)c2ccccc2Cl)c1 | ? | -17.6% | -22.9% | 20.6% | 14.1µM*
COC(=O)[C@@]1(Cc2ccccc2)[C@H]2c3cc(C(=O)N(C)C)n(Cc4ccc(OC)c(OC)c4)c3C[C@H]2CN1C(=O)c1ccccc1 | 16.2% | . | 10.4% | -18.6% | 8.9%
Cc1cc(C(F)(F)F)c2c(N)c(C(=O)Nc3cc(C)on3)sc2n1 | 7.08µM* | -8.9% | 3.98µM* | 9.3% | ?
COc1ccc(COC[C@H](C)[C@H](O[Si](C)(C)C)[C@@H](C)[C@H]2OC(=O)[C@H]2C)cc1 | 17.5% | . | 3.1% | -5.7% | .
Oc1ccc(/C=N/N2CCN(C3c4ccccc4-c4ccccc43)CC2)cc1O | 16.3% | -4.5% | -19.2% | 56.2µM* | .
CC1C/C(=C/c2cccn2C)C(=O)/C(=C/c2cccn2C)C1 (stereo not drawn) | 12.6µM* | 14.0% | ? | ? | 3.55µM*
CCOC(=O)/C=C(\C)Sc1cc(O)c2ccccc2c1O | 11.2µM* | 10.6µM* | ? | 7.94µM* | .
Cc1ccc(C)c(NC(=S)NCCc2ccc(F)cc2)c1 | 2.51µM* | ? | 3.16µM* | 0.2% | 12.5%
COc1ccccc1CC(=O)NCCc1ccccc1 | ? | -24.6% | -10.6% | 5.3% | .
C[n+]1c2n(c3ccccc31)N=C(c1ccc(-c3ccccc3)cc1)CS2 | -93.1% | -3.0% | ? | -16.2% | -14.7%
COc1cccc2cc(C(C)N(CCCN3CCOCC3)C(=S)Nc3cc(C)ccc3C)oc12 (stereo not drawn) | 11.2µM* | -8.4% | 5.6%[10 µM] | 4.6% | 7.7%
CC(C(=O)Nc1ccccc1-c1ccccc1)N1CCN(Cc2ccccc2)CC1 (stereo not drawn) | -13.0% | 16.8µM* | 0.0% | 5.3% | 14.1µM*
c1ccc(Nc2ncnc3c2oc2ccccc23)cc1 | -9.4% | -2.2% | 26.6% | 79.4µM* | ?
S=c1[nH]nc(-c2ccco2)n1/N=C/c1c(Cl)cccc1Cl | 20.1% | -5.7% | 1.0% | -14.5% | .
Clc1ccccc1-c1nnc2sc(C3COc4ccccc4O3)nn12 (stereo not drawn) | ? | ? | -21.3% | 17.8µM* | 7.08µM*
CCOC(CN=c1nc(N(C)C)ss1)OCC | . | 6.7µM* | . | . | .
CC(C)(C)c1ccc(S(=O)(=O)NC(=O)C2(C)CCN2C(=O)c2cccc3ccccc23)cc1 (stereo not drawn) | . | -10.5% | . | . | .
N#C/C(=C\Nc1ccccn1)C(=O)c1ccco1 | . | . | . | . | -1.8%[13.5 µM]
SMILES | RORgamma inh | PLK1 PBD inh | VP16 counter | Sfp PPTase inh | ALDH1A1 inh
CCOC(=O)n1c2ccccc2c(=O)n1CCO | . | 2.9% | . | . | .
CC[N+]1(C)CCC(O)(c2ccc(OC)cc2)C(C(=O)c2ccc(OC)cc2)C1 (stereo not drawn) | . | 6.7µM* | . | . | .
CCOC(=O)c1[nH]c(C)c(C(=O)C(C)C)c1C | 25.5% | -5.7% | 20.5% | 13.5% | 3.4%
CC(C)c1ccc(NC(=O)CCS(=O)(=O)c2cccc3nonc23)cc1 | 4.2% | -3.8% | 0.9% | 0.9% | .
O=C(CN1C(=O)COc2ccccc21)NCCCN1CCOCC1 | -19.4% | -12.2% | 6.1% | 4.6% | .
c1n[nH]c(NC2=NCCC2)n1 | -27.6% | -12.7% | -1.0% | 44.7µM* | 5.1%
Cc1cc(C(=O)OCC(=O)NCc2ccc3c(c2)OCO3)c2ccccc2n1 | 5.6% | 0.1% | -2.3% | 23.8% | -4.6%
Cc1noc(C)c1NC(=O)N(C)C[C@H]1OCc2cnnn2CCCC(=O)N([C@H](C)CO)C[C@H]1C | . | -18.2% | . | . | .
O=C(N/N=C(\c1ccccc1)c1ccccn1)c1ccccc1Cl | 0.708µM* | -13.0% | 1.12µM* | -10.7% | .
O=C(CSc1ccccn1)N1CCOCC1 | 7.8% | -14.8% | -10.5% | 3.5% | 8.4%
CCOC(=O)c1c(NC(=S)Nc2ccccc2)sc2c1CCN(CC)C2 | 7.9% | ? | -3.2% | ? | ?
CC(C)CCSc1nc(N2CCOCC2)c2c(c1C#N)CC(C)(C)OC2 | -0.9% | -1.3% | -2.7% | ? | -14.4%
Cc1ccc(S(=O)(=O)Nc2ccc(O)c3ccccc23)c(C)c1 | -42.1% | 4.23µM* | -16.6% | 56.2µM* | .
Cc1ccc(S(=O)(=O)N2[C@@H](c3cccc(Cl)c3)C(C(=O)OC(C)(C)C)=CC[C@H]2c2ccc(C(C)C)cc2)cc1 | . | -3.0% | . | . | .
CC(C)CCNC(=O)CCS(=O)(=O)c1cccc2nonc12 | -14.5% | -1.9% | -5.6% | 11.4% | 10µM*
O=C(/C=C/c1ccco1)Nc1nc(-c2ccccn2)cs1 | 2.82µM* | -26.5% | 11.2µM* | -78.8% | ?
S=c1[nH]nc(C2CCCCC2)n1/N=C/c1ccc(Br)cc1 | 1.41µM* | ? | ? | ? | .
COc1cccc2c1C(=O)c1c(O)c3c(c(O)c1C2=O)C[C@@](O)(C(=O)CO)C[C@@H]3OC1C[C@@H](N)[C@H](O)[C@H](C)O1 (stereo partly drawn) | 2.51µM* | . | ? | ? | -11.7%
Cc1nc(C2CCC3C4CCC5=CC(=O)CC[C@]5(C)C4CC[C@]23C)cs1 (stereo partly drawn) | -24.0% | . | 0.1% | 79.4µM* | .
CC(C)c1ccc(C2CC(c3ccc(Br)cc3)=NN2C(N)=S)cc1 (stereo not drawn) | 1.78µM* | -3.5% | 5.62µM* | 5.2% | -6.2%
COc1ccc(Cc2nnc(N/N=C/c3ccc(C)o3)[nH]c2=O)cc1 | 11.2µM* | -0.4% | -25.6% | -12.9% | -1.5%
COCCNC(=O)C1(C)CCCN(Cc2cn(C)c3ccccc23)C1 (stereo not drawn) | . | 2.0% | . | . | .
c1ccc2c(c1)oc1c(Nc3ccc(CN4CCOCC4)cc3)ncnc12 | -11.4% | 1.4% | -28.2% | -4.9% | 20µM*

Assay outcomes from PubChem BioAssay.
